{"source": "PubChem BioAssay AID624202", "about": "(National Center for Advancing Translational Sciences (NCATS), 2012)", "note": "About 4,000 (1.1%) of roughly 380,000 compounds were called active. Another 3% or so got no clear call; they are omitted. For the sample, actives were picked, then their nearest neighbours and some compounds at random. Unmarked numbers belong to inactive results. Calls come from the whole dose curve; as a rule, active = well fitted activation curve with a large enough effect; inconclusive = small, poorly fitted or top-dose-only effect; inactive = no such curve, though single readings can be large or run the other way. Potency is the fitted concentration of half-maximal effect.", "data": [{"test": "qHTS Assay to Identify Small Molecule Activators of BRCA1 Expression; note: nearly all actives have a fitted effect of over 80% in size", "settings": "MCF7-BRCA1-FFLuc reporter, luminescence, 48 h; series mostly up to 46.1 µM; activation: at the top concentration", "in_short": "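MCF7-BRCA1-FFLuc, 2000 cells/well; 2 h attach, 37 °C/5% CO2; compound 48 h; luciferase substrate 15 min; luminescence end-point. Norm. to genistein 10 microM max activation and DMSO; concentration-response curves fitted.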", "units": {"activation": "%"}, "values": [{"smiles": "CCC(CC)c1nnc(NC(=O)C2=COCCO2)s1", "Potency": "10 µM (active)"}, {"smiles": "COc1ccc(C(=O)NCc2nnc(SCC(=O)Nc3cccc(OC)c3)o2)cc1", "activation": 10.8}, {"smiles": "N#CNC1=NCN(CCc2ccccc2)CN1", "activation": -31}, {"smiles": "COc1cc(OC)c(C(=O)Nc2ccc(N(C)C)cc2)cc1OC", "Potency": "8.91 µM (active)"}, {"smiles": "N/C(=N\\OC(=O)CC1CCCCC1)c1ccccc1", "activation": 18}, {"smiles": "O=C(CC(c1cccs1)N1Cc2ccccc2C1=O)Nc1ccc(F)cc1F", "note": "(stereo unspecified)", "activation": -10.8}, {"smiles": "COc1ccc(C)cc1NC(=O)CCc1c(C)nn(-c2ccc(N3CCOCC3)nn2)c1C", "activation": 19.3}, {"smiles": "Cn1ccc(NC(=O)Nc2ccc(Cl)cc2)n1", "Potency": "7.08 µM (active)"}, {"smiles": "Cc1nn(CC(=O)Nc2ccc3c(c2)nc(CN2CCCCC2)n3C)c(=O)c2ccccc12", "activation": -21.1}, {"smiles": "Cc1ccc(-c2nc3ccc(Cl)cn3c2Cc2ccccc2)cc1", "Potency": "10 µM (active)"}, {"smiles": "Cc1cccc(C)c1NC(=O)CNC(=O)Cc1ccc(Br)cc1", "activation": -3.53}, {"smiles": "CN(C)S(=O)(=O)c1cc(C(=O)Nc2ccn(C)n2)c(Cl)cc1Cl", "activation": -1.4}, {"smiles": "Cc1cc(C)c2nc(N3CCC(C(=O)NCCN4CCOCC4)CC3)sc2c1", "activation": 32.9}, {"smiles": "C/C=C/NNC(=O)Cc1ccc(OC)cc1", "activation": -35.7}, {"smiles": "CCCCCn1c(=O)[nH]c2cc(C(=O)Nc3ccc(F)cc3)ccc2c1=O", "activation": 0}, {"smiles": "COc1ccccc1CNC(=O)CCCn1c(=O)c2ccccc2n(CC(=O)Nc2ccc(C)cc2Cl)c1=O", "activation": -11.4}, {"smiles": "COc1ccc2c(c1)O/C(=C\\c1ccccc1O)C2=O", "Potency": "12.6 µM (active)"}, {"smiles": "O=C(Nc1ccc2nc(SCCOc3ccccc3Cl)sc2c1)c1ccco1", "activation": 3.88}, {"smiles": "Cc1cc(C(F)(F)F)nc(SCC(=O)Nc2nccs2)n1", "activation": 0.479}, {"smiles": "COc1cccc(OCc2cc(C(=O)N3CCN(C(=O)c4ccco4)CC3)no2)c1", "Potency": "11.2 µM (active)"}, {"smiles": "Cc1ccc(OCCSc2nc3ccc(NC(=O)COc4ccc(C)cc4)cc3s2)cc1", "activation": 18.4}, {"smiles": "Cn1c(CCN2CCN(c3ccccn3)CC2)nc2cc(NS(=O)(=O)c3ccc(F)cc3)ccc21", "activation": -8.24}, {"smiles": "CCN1C(=O)/C(=C2\\SC(N3CCCCC3)=NC2=O)c2ccccc21", "Potency": "10 µM (active)"}, {"smiles": "O=C(Nc1nnc(SCc2c(Cl)cccc2Cl)s1)C1CCCO1", "note": "(stereo unspecified)", "activation": 4.62}, {"smiles": "CC(=O)N1c2ccc(S(=O)(=O)N3CCCCCC3)cc2CC1C(=O)NCc1ccccc1C", "note": "(stereo unspecified)", "activation": -1.06}, {"smiles": "O=C(c1nnc(-c2ccc(Cl)cc2)o1)C1CCCC1", "Potency": "11.2 µM (active)"}, {"smiles": "O=C(COc1ccc(Cl)cc1)NCCC1=CCCCC1", "activation": -1.76}, {"smiles": "Brc1nc2ncnc(NCc3ccco3)c2[nH]1", "activation": 13.2}, {"smiles": "CC(C)CNC(=S)Nc1ccc(F)cc1", "Potency": "10 µM (active)"}, {"smiles": "Cc1cccc2nc(CNc3ccc(F)cc3)cn12", "Potency": "12.6 µM (active)"}, {"smiles": "COc1ccc(NC(=O)Nc2cccc(-c3noc(C)n3)c2)cc1", "activation": 0}, {"smiles": "Nc1ncnc2nnsc12", "activation": 15.5}, {"smiles": "Cn1c(=O)c2c(nc(NCCc3ccccc3)n2Cc2ccccc2Br)n(C)c1=O", "activation": 11.3}, {"smiles": "O=C(C=CC(=O)Nc1ccc(F)cc1F)Nc1ccc(F)cc1F", "activation": 11.6}, {"smiles": "Cc1cccc(NC(=O)Cc2ccc(Br)cc2)n1", "Potency": "8.91 µM (active)"}, {"smiles": "COc1cc(CN2CCC(C(N)=O)CC2)ccc1OCc1ccccc1", "Potency": "11.2 µM (active)"}, {"smiles": "CC(=O)c1ccc(NC(=O)c2cc(-c3cccs3)on2)cc1", "activation": 67.3}, {"smiles": "COc1ccc(-c2nc3ccccc3o2)cc1NC(=O)c1cc([N+](=O)[O-])ccc1N1CCOCC1", "activation": 11.7}, {"smiles": "CCc1ccc(NC(=O)Cn2ncn3c(cc4ccccc43)c2=O)cc1", "activation": -0.0009}, {"smiles": "CCOC(=O)CNc1nc(Cl)nc(Nc2ccc(OC)cc2OC)n1", "activation": -30.3}, {"smiles": "CCN=C1S/C(=C\\c2cc(Br)ccc2OCC(=O)OCC)C(=O)N1CC", "activation": -28.2}, {"smiles": "O=C(c1cc(COc2cccc(C(F)(F)F)c2)on1)N1CCSCC1", "activation": -8.73}, {"smiles": "COCCNC(=O)c1ccc2c(c1)N=C(C)c1cc(C)ccc1S2", "activation": -66.9}, {"smiles": "O=C(Cc1cccc2ccccc12)NNC(=O)Nc1ccc(Cl)cc1", "activation": 0}, {"smiles": "COc1ccc(Cl)cc1C(=O)Nc1ccc(N(C)C(C)=O)cc1", "activation": -8.57}, {"smiles": "Cc1nc(N2CCOCC2)sc1C(=O)NN", "activation": -106}, {"smiles": "COc1ccc(OCc2cc(C(=O)N3CCCC3)no2)c2ccccc12", "activation": 64.4}, {"smiles": "CCS(=O)(=O)n1nc(-c2ccc(OC)cc2)nc1SC", "activation": 33.3}, {"smiles": "NS(=O)(=O)c1ccc(Nc2nc(-c3ccccc3)cs2)cc1", "Potency": "7.08 µM (active)"}, {"smiles": "CC(C)(C)C(=O)Nc1cccc(-c2ccc[nH]2)n1", "activation": 14.2}, {"smiles": "COc1ccccc1N1CCN(c2ncnc3onc(-c4ccc(F)cc4)c23)CC1", "activation": -0.976}, {"smiles": "Cc1cc(Cl)ccc1NC(=O)Cc1ccc(NC(=O)N2CCCCc3ccccc32)cc1", "activation": 0}, {"smiles": "CCc1cccc(NC(=O)Cn2nc(CC)n3c(cc4cc(C)ccc43)c2=O)c1", "activation": -10.7}, {"smiles": "CCC(=O)N1CCc2cc(Br)cc(S(=O)(=O)NCc3ccc(Cl)cc3)c21", "activation": -18.8}, {"smiles": "Cc1cc(C)c(NC(=O)Cn2c(SCC(=O)NCc3ccccc3)nc3ccccc32)c(C)c1", "activation": 0}, {"smiles": "O=C1c2ccccc2C(=O)N1c1ccc(S(=O)(=O)N2CCOCC2)c2ccccc12", "activation": 1.74}]}]}
